Tests used:
Conditions in all cases: concentration: 1 μM,replicates: in singlicate; n = 1
ASK2 = system: T1, ASK2
T1 construct: gene MAP3K6

AURKA = system: AURKA
AURKB = system: AURKB
AURKC = system: AURKC
AXL = system: AXL
BIKE = system: T2, BIKE
T2 construct: gene BMP2K

BLK = system: BLK
BMPR1A = system: BMPR1A
BMPR1B = system: BMPR1B
BMPR2 = system: BMPR2
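Note: KINOMEscan kinase panel screen.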

## C[C@@H](Oc1cc(-c2cnn(C3CCNCC3)c2)cnc1N)c1c(Cl)ccc(F)c1Cl
ASK2
  %Inh: 0%
AURKA
  %Inh: 98.6%
AURKB
  %Inh: 98.3%
AURKC
  %Inh: 86%
AXL
  %Inh: 98.1%
BIKE
  %Inh: 86%
BLK
  %Inh: 58%
BMPR1A
  %Inh: 18%
BMPR1B
  %Inh: 79%
BMPR2
  %Inh: 17%

## O=C(NCCNc1ccnc(NCc2ccc(F)cc2)n1)c1cc2ccccc2s1 [GSK1379944]
ASK2
  %Inh: 0%
AURKA
  %Inh: 66%
AURKB
  %Inh: 34%
AURKC
  %Inh: 27%
AXL
  %Inh: 0%
BIKE
  %Inh: 27%
BLK
  %Inh: 20%
BMPR1A
  %Inh: 0%
BMPR1B
  %Inh: 0%
BMPR2
  %Inh: 14%

## Cc1ccc2c(-c3ccncc3)c(-c3ccc(F)cc3)nn2c1.Cl [GW461484]
ASK2
  %Inh: 0%
AURKA
  %Inh: 8%
AURKB
  %Inh: 0%
AURKC
  %Inh: 14%
AXL
  %Inh: 0%
BIKE
  %Inh: 19%
BLK
  %Inh: 3%
BMPR1A
  %Inh: 0%
BMPR1B
  %Inh: 0%
BMPR2
  %Inh: 11%

## Cl.Cl.Nc1nc(-c2ccc3c(N)n[nH]c3c2)cc(N2CCCC(NC(=O)c3ccccc3)C2)n1 (stereo not shown) [GSK2286775]
ASK2
  %Inh: 11%
AURKB
  %Inh: 96.4%
AURKC
  %Inh: 92.9%
AXL
  %Inh: 80%
BIKE
  %Inh: 80%
BLK
  %Inh: 0%
BMPR1A
  %Inh: 0%
BMPR1B
  %Inh: 0%
BMPR2
  %Inh: 0%

## CCn1c(-c2nonc2N)nc2c(C#CC(C)(C)O)nc(OCCN)cc21.Cl.Cl [GSK902056]
ASK2
  %Inh: 20%
AURKA
  %Inh: 27%
AURKB
  %Inh: 38%
AURKC
  %Inh: 0%
AXL
  %Inh: 0%
BIKE
  %Inh: 20%
BLK
  %Inh: 7%
BMPR1A
  %Inh: 6%
BMPR1B
  %Inh: 0%
BMPR2
  %Inh: 3%

## C[C@@H]1CCN(C(=O)CC#N)C[C@@H]1N(C)c1ncnc2[nH]ccc12
ASK2
  %Inh: 0%
AURKA
  %Inh: 0%
AURKB
  %Inh: 0%
AURKC
  %Inh: 3%
AXL
  %Inh: 0%
BIKE
  %Inh: 17%
BMPR1A
  %Inh: 53%
BMPR1B
  %Inh: 0%
BMPR2
  %Inh: 0%

## Cl.Oc1cc(-c2nc(-c3ccccc3)[nH]c2-c2ccncc2)ccc1Cl [SB-386023]
ASK2
  %Inh: 27%
AURKA
  %Inh: 22%
AURKB
  %Inh: 19%
AURKC
  %Inh: 0%
AXL
  %Inh: 42%
BIKE
  %Inh: 3%
BLK
  %Inh: 48%
BMPR1A
  %Inh: 9%
BMPR1B
  %Inh: 61%
BMPR2
  %Inh: 32%

## CC(C)N1C(=O)Cc2cc(Nc3ncc(C(F)(F)F)c(NCc4cccc(S(C)(=O)=O)c4)n3)ccc21
ASK2
  %Inh: 0%
AURKA
  %Inh: 97.3%
AURKB
  %Inh: 81%
AURKC
  %Inh: 43%
AXL
  %Inh: 30%
BIKE
  %Inh: 68%
BLK
  %Inh: 0%
BMPR1A
  %Inh: 0%
BMPR1B
  %Inh: 21%
BMPR2
  %Inh: 17%

## CCN(CC)CCOc1ccc(Nc2ncc3cc(-c4c(Cl)cccc4Cl)c(=O)n(C)c3n2)cc1 [SB-601273]
ASK2
  %Inh: 0%
AURKA
  %Inh: 62%
AURKB
  %Inh: 47%
AURKC
  %Inh: 95.4%
AXL
  %Inh: 93.7%
BIKE
  %Inh: 58%
BLK
  %Inh: 99.3%
BMPR1A
  %Inh: 100%
BMPR1B
  %Inh: 100%
BMPR2
  %Inh: 24%

## Cl.Cl.NC[C@H](Cc1ccc(C(F)(F)F)cc1)NC(=O)c1cc(Br)c(-c2ccnc3[nH]ccc23)s1 [GSK1487252]
ASK2
  %Inh: 0%
AURKA
  %Inh: 30%
AURKB
  %Inh: 61%
AURKC
  %Inh: 67%
AXL
  %Inh: 69%
BIKE
  %Inh: 50%
BLK
  %Inh: 0%
BMPR1A
  %Inh: 0%
BMPR1B
  %Inh: 0%
BMPR2
  %Inh: 0%

## Cc1occc1-c1nc(N)c(OC[C@@H](N)Cc2c[nH]c3ccccc23)cc1-c1cc2c(C)n[nH]c2cn1 [GSK1660450]
ASK2
  %Inh: 26%
AURKA
  %Inh: 0%
AURKB
  %Inh: 0%
AURKC
  %Inh: 51%
AXL
  %Inh: 0%
BIKE
  %Inh: 74%
BLK
  %Inh: 23%
BMPR1A
  %Inh: 0%
BMPR1B
  %Inh: 0%
BMPR2
  %Inh: 0%

## COc1ccc(C[C@@H](CN)NC(=O)c2cc(Br)c(-c3ccnc4[nH]ccc34)s2)cc1.Cl.Cl [GSK1389063]
ASK2
  %Inh: 16%
AURKA
  %Inh: 80%
AURKB
  %Inh: 86%
AURKC
  %Inh: 92.4%
AXL
  %Inh: 95.2%
BIKE
  %Inh: 94%
BLK
  %Inh: 0%
BMPR1A
  %Inh: 0%
BMPR1B
  %Inh: 0%
BMPR2
  %Inh: 73%

## CC(C)Nc1cc(-c2ccc3c(N)n[nH]c3c2)nc(N)n1 [GSK2221681]
ASK2
  %Inh: 0%
AURKB
  %Inh: 0%
AURKC
  %Inh: 40%
AXL
  %Inh: 0%
BIKE
  %Inh: 90.7%
BLK
  %Inh: 3%
BMPR1A
  %Inh: 0%
BMPR1B
  %Inh: 0%
BMPR2
  %Inh: 0%

## Nc1nc(Nc2ccccc2)cc(-c2ccc3c(N)n[nH]c3c2)n1 [GSK2225749]
ASK2
  %Inh: 0%
AURKB
  %Inh: 19%
AURKC
  %Inh: 47%
AXL
  %Inh: 0%
BIKE
  %Inh: 98.9%
BLK
  %Inh: 0%
BMPR1A
  %Inh: 0%
BMPR1B
  %Inh: 0%
BMPR2
  %Inh: 4%

## Cc1cc2cn[nH]c2cc1-c1cccc2c(N)c(C(N)=O)nnc12
ASK2
  %Inh: 95.6%
AURKA
  %Inh: 90%
AURKB
  %Inh: 97.3%
AURKC
  %Inh: 79%
AXL
  %Inh: 15%
BIKE
  %Inh: 75%
BLK
  %Inh: 91.5%
BMPR1A
  %Inh: 25%
BMPR1B
  %Inh: 88%
BMPR2
  %Inh: 96.5%

## C=CC(=O)Nc1cc2c(Nc3ccc(F)c(Cl)c3)ncnc2cc1OCCCN1CCOCC1 [GW781483]
ASK2
  %Inh: 0%
AURKA
  %Inh: 25%
AURKB
  %Inh: 0%
AURKC
  %Inh: 20%
AXL
  %Inh: 53%
BIKE
  %Inh: 22%
BLK
  %Inh: 99.6%
BMPR1A
  %Inh: 0%
BMPR1B
  %Inh: 0%
BMPR2
  %Inh: 15%

## Cc1cc(C(=O)Nc2ccc(Oc3ccc4nc(NC(=O)C5CC5)cn4n3)cc2)nn1-c1ccccc1
ASK2
  %Inh: 0%
AURKA
  %Inh: 0%
AURKB
  %Inh: 66%
AURKC
  %Inh: 65%
AXL
  %Inh: 79%
BIKE
  %Inh: 18%
BLK
  %Inh: 55%
BMPR1A
  %Inh: 3%
BMPR1B
  %Inh: 0%
BMPR2
  %Inh: 0%

## CCN(CC)CCCCNc1ncc2cc(-c3c(Cl)cccc3Cl)c(NC(=O)NC(C)(C)C)nc2n1
ASK2
  %Inh: 0%
AURKA
  %Inh: 10%
AURKB
  %Inh: 0%
AURKC
  %Inh: 10%
AXL
  %Inh: 68%
BIKE
  %Inh: 9%
BLK
  %Inh: 99.8%
BMPR1A
  %Inh: 55%
BMPR1B
  %Inh: 99.9%
BMPR2
  %Inh: 20%

## CN(C)CCOc1ccc(-c2cc(-c3c[nH]nc3-c3ccccn3)ccn2)cc1 [GW835314]
ASK2
  %Inh: 24%
AURKA
  %Inh: 0%
AURKB
  %Inh: 5%
AURKC
  %Inh: 12%
AXL
  %Inh: 49%
BIKE
  %Inh: 4%
BLK
  %Inh: 14%
BMPR1A
  %Inh: 13%
BMPR1B
  %Inh: 74%
BMPR2
  %Inh: 69%

## Cl.Cl.NC[C@H](CC1CCCCC1)NC(=O)c1cc(Br)c(-c2ccnc3[nH]ccc23)s1 [GSK1581427]
ASK2
  %Inh: 17%
AURKA
  %Inh: 63%
AURKB
  %Inh: 62%
AURKC
  %Inh: 95%
AXL
  %Inh: 86%
BIKE
  %Inh: 100%
BLK
  %Inh: 0%
BMPR1A
  %Inh: 0%
BMPR1B
  %Inh: 0%
BMPR2
  %Inh: 8%

## O=C(NCCCN1CCOC1=O)c1cnc(NCc2cc(Cl)ccc2Cl)nc1NC1CCCC1
ASK2
  %Inh: 0%
AURKA
  %Inh: 17%
AURKB
  %Inh: 14%
AURKC
  %Inh: 15%
AXL
  %Inh: 61%
BIKE
  %Inh: 12%
BLK
  %Inh: 22%
BMPR1A
  %Inh: 16%
BMPR1B
  %Inh: 0%
BMPR2
  %Inh: 0%

## NC(=O)c1cc(-c2ccccc2)cc2c(C3CCNCC3)c[nH]c12 [GSK301362]
ASK2
  %Inh: 2%
AURKA
  %Inh: 6%
AURKB
  %Inh: 1%
AURKC
  %Inh: 57%
AXL
  %Inh: 47%
BIKE
  %Inh: 65%
BLK
  %Inh: 16%
BMPR1A
  %Inh: 28%
BMPR1B
  %Inh: 0%
BMPR2
  %Inh: 4%

## Cc1n[nH]c2ccc(-c3cc(OC[C@@H](N)Cc4ccccc4)cnc3-c3ccoc3)cc12.O=C(O)C(F)(F)F.O=C(O)C(F)(F)F [GSK507358]
ASK2
  %Inh: 4%
AURKA
  %Inh: 0%
AURKB
  %Inh: 0%
AURKC
  %Inh: 0%
AXL
  %Inh: 0%
BIKE
  %Inh: 81%
BLK
  %Inh: 6%
BMPR1A
  %Inh: 0%
BMPR1B
  %Inh: 0%
BMPR2
  %Inh: 14%

## CNC(=O)c1ccccc1Sc1ccc2c(/C=C/c3ccccn3)n[nH]c2c1
ASK2
  %Inh: 0%
AURKA
  %Inh: 97.9%
AURKB
  %Inh: 99.6%
AURKC
  %Inh: 66%
BIKE
  %Inh: 89%
BLK
  %Inh: 0%
BMPR1A
  %Inh: 35%
BMPR1B
  %Inh: 0%
BMPR2
  %Inh: 0%

## C[C@H]1Oc2cc(cnc2N)-c2c(nn(C)c2C#N)CN(C)C(=O)c2ccc(F)cc21
ASK2
  %Inh: 0%
AURKA
  %Inh: 7%
AURKB
  %Inh: 4%
AURKC
  %Inh: 0%
AXL
  %Inh: 42%
BIKE
  %Inh: 0%
BLK
  %Inh: 31%
BMPR1A
  %Inh: 2%
BMPR1B
  %Inh: 0%
BMPR2
  %Inh: 0%

## Cc1ccc(-n2nc(C(C)(C)C)cc2NC(=O)Nc2ccc(OCCN3CCOCC3)c3ccccc23)cc1 [GW839464]
ASK2
  %Inh: 0%
AURKA
  %Inh: 0%
AURKB
  %Inh: 1%
AURKC
  %Inh: 0%
AXL
  %Inh: 12%
BIKE
  %Inh: 0%
BLK
  %Inh: 19%
BMPR1A
  %Inh: 26%
BMPR1B
  %Inh: 4%
BMPR2
  %Inh: 6%

## CN(C)CC(O)COc1ccc(Nc2nccc(-c3cnn4nc(N5CCOCC5)ccc34)n2)cc1 (stereo not shown) [GW767488]
ASK2
  %Inh: 44%
AURKA
  %Inh: 65%
AURKB
  %Inh: 84%
AURKC
  %Inh: 70%
AXL
  %Inh: 28%
BIKE
  %Inh: 93.6%
BLK
  %Inh: 0%
BMPR1A
  %Inh: 18%
BMPR1B
  %Inh: 58%
BMPR2
  %Inh: 42%

Reference: publication PMC5540273 (PLoS ONE, 2017)
